# Where a name gives a salt, the structure may show the parent alone.
# System: Drosophila S2 cl14 SmoIP sensor cells
# Assay: normalized SmoIP GFP fluorescence (untreated unstimulated = 0%, untreated Hh-stimulated = 100%); higher = more Smo activation sensor fluorescence
# Conditions: stimulation: Hh conditioned medium (+Hh); compound concentration: 2 uM; 24 h
# 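Note: flow cytometry read-out as median GFP intensity of gated cells, compounds added 30 min before Hh-conditioned or mock medium, mock-treated cells serving as unstimulated baseline.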
row,SMILES,normalized SmoIP GFP fluorescence [%]
1,Fc1ccc([C@@H]2CCNC[C@H]2COc2ccc3c(c2)OCO3)cc1 [paroxetine-hcl],103
2,CN1CCN(C2CCN(C(=O)Nc3cc(Oc4ccc(NC(=O)C5(C(=O)Nc6ccc(F)cc6)CC5)c(F)c4)ccn3)CC2)CC1 [golvatinib-e7050],125
3,Cc1ccc(C(=O)Nc2ccc(CN3CCN(C)CC3)c(C(F)(F)F)c2)cc1C#Cc1cnc2cccnn12,128
4,Oc1ccc(/C=C/c2cc(O)cc(O)c2)cc1 [Resveratrol],104
5,Cc1cc(Nc2cc(CN3CCOCC3)c3nc(C)c(Cc4ccc(Cl)cc4F)n3n2)n[nH]1,109
6,C=CC(=O)Nc1cccc(Nc2nc(Nc3ccc(Oc4ccnc(C(=O)NC)c4)cc3)ncc2F)c1,116
7,CCN(c1cc(-c2ccc(CN3CCOCC3)cc2)cc(C(=O)NCc2c(C)cc(C)[nH]c2=O)c1C)C1CCOCC1,106
8,NC1(c2ccc(-c3nc4ccn5c(=O)[nH]nc5c4cc3-c3ccccc3)cc2)CCC1,102
9,CC(C)(Oc1ccc(C2CC2(Cl)Cl)cc1)C(=O)O (stereo unspecified) [ciprofibrate],108
10,CCn1cc(-c2ccnc3[nH]c(-c4cccc(CN(C)C)c4)cc23)c(-c2ccc(NC(=O)N(C)C)cc2)n1,173
11,COc1ccc(CCc2nc3cc(-c4c(C)noc4C)ccc3n2C[C@H](C)N2CCOCC2)cc1Cl,144
12,Cn1cc(-c2ccc3ncc(Cc4ccc5ncccc5c4)n3n2)cn1,123
13,C=CC(=O)Nc1cccc(Nc2nc(Nc3ccc(OCCOC)cc3)ncc2F)c1,116
14,O=C(O)Cn1nnc(-c2cc(N3CCC(Oc4cc(F)ccc4Br)CC3)no2)n1,80.4
15,CC(=O)O/N=C1\C(=O)N(Cc2cc(Cl)ccc2Cl)c2ccc(Cl)cc21,106
16,CC1(COc2ccc3c(c2)ncn3-c2ccc3cccc(N4CCC(N)CC4)c3n2)COC1,260
17,CCCC(=O)OCOC(=O)C1=C(C)NC(C)=C(C(=O)OC)C1c1cccc(Cl)c1Cl (stereo unspecified) [cleviprex-clevidipine],119
18,O=C(Nc1cccc(C(F)(F)F)c1)Nc1cc(S(=O)(=O)NC2CC2)ccc1-c1ccsc1,111
19,CS(=O)(=O)c1ccc(-c2cnc(N)c(C(=O)Nc3ccccc3)n2)cc1,232

row,SMILES,normalized SmoIP GFP fluorescence [%]
1,O=C(NOCC(O)CO)c1cc(Br)c(F)c(F)c1Nc1ccc(I)cc1F (stereo unspecified),132
2,O=C(O)c1cccc(-c2noc(-c3ccccc3F)n2)c1,116
3,COC1CCN(C(=O)c2cc(Cc3n[nH]c(=O)c4ccccc34)ccc2F)CC1,103
4,O=C(Nc1ccc(S(=O)(=O)Nc2ccccc2Cl)c(Cl)c1)c1ccccn1,131
5,CCCCc1nc(Cl)c(CO)n1Cc1ccc(-c2ccccc2-c2nnn[nH]2)cc1 [losartan-potassium],90.8
6,Cc1nc(NC(=O)N2CCC[C@H]2C(N)=O)sc1-c1ccnc(C(C)(C)C(F)(F)F)c1,102
7,O=C1C(=O)N(Cc2ccc(Cl)c(Cl)c2)c2ccccc21 [apoptosis-activator-2],103
8,COc1ccc([C@H]2CNC(=O)C2)cc1OC1CCCC1 [sRolipram],102
9,CCS(=O)(=O)c1cccc(-c2cc(C(=O)NC3CCN(C)CC3)c(C)c3[nH]c4ncc(C)cc4c23)c1,103
10,CNC(=O)c1ccc2cc([C@@]3(O)CCn4cncc43)ccc2c1,104
11,NCCCCCNCC12CC3CC(CC(C3)C1)C2 [iem-1754-dihydrobromide],102
12,C#CCN[C@@H]1CCc2ccccc21 [rasagiline-mesylate],120
13,CCOc1cc([C@@H](CS(C)(=O)=O)N2C(=O)c3cccc(NC(C)=O)c3C2=O)ccc1OC,142
14,N#Cc1c(Oc2ccc(F)c(NC(=O)Cc3cccc(C(F)(F)F)c3)c2)ccc2nc(NC(=O)C3CC3)sc12,126
15,CC(C)NCC(O)COc1ccc(COCCOC(C)C)cc1 (stereo unspecified) [Bisoprolol-Fumarate],103
16,CN(C)CCC[C@@]1(c2ccc(F)cc2)OCc2cc(C#N)ccc21 [escitalopram-oxalate],107
17,O=S(=O)(NCCNC/C=C/c1ccc(Br)cc1)c1cccc2cnccc12 [H-89-dihydrochloride],105
18,O=C(O)Cc1ccccc1Nc1c(Cl)cccc1Cl [Diclofenac-sodium],110
19,Cc1cc(C)c(Nc2ccnc(Nc3ccc(C#N)cc3)n2)c(C)c1 [dapivirine],111

# Same assay, conditions: stimulation: mock conditioned medium (-Hh); compound concentration: 2 uM; 24 h
row,SMILES,normalized SmoIP GFP fluorescence [%]
1,Fc1ccc([C@@H]2CCNC[C@H]2COc2ccc3c(c2)OCO3)cc1 [paroxetine-hcl],0.588
2,CN1CCN(C2CCN(C(=O)Nc3cc(Oc4ccc(NC(=O)C5(C(=O)Nc6ccc(F)cc6)CC5)c(F)c4)ccn3)CC2)CC1 [golvatinib-e7050],12.5
3,Cc1ccc(C(=O)Nc2ccc(CN3CCN(C)CC3)c(C(F)(F)F)c2)cc1C#Cc1cnc2cccnn12,11.3
4,Oc1ccc(/C=C/c2cc(O)cc(O)c2)cc1 [Resveratrol],-4.25
5,Cc1cc(Nc2cc(CN3CCOCC3)c3nc(C)c(Cc4ccc(Cl)cc4F)n3n2)n[nH]1,-5.53
6,C=CC(=O)Nc1cccc(Nc2nc(Nc3ccc(Oc4ccnc(C(=O)NC)c4)cc3)ncc2F)c1,-1.23
7,CCN(c1cc(-c2ccc(CN3CCOCC3)cc2)cc(C(=O)NCc2c(C)cc(C)[nH]c2=O)c1C)C1CCOCC1,-3.39
8,NC1(c2ccc(-c3nc4ccn5c(=O)[nH]nc5c4cc3-c3ccccc3)cc2)CCC1,16.8
9,CC(C)(Oc1ccc(C2CC2(Cl)Cl)cc1)C(=O)O (stereo unspecified) [ciprofibrate],-5.35
10,CCn1cc(-c2ccnc3[nH]c(-c4cccc(CN(C)C)c4)cc23)c(-c2ccc(NC(=O)N(C)C)cc2)n1,-0.747
11,COc1ccc(CCc2nc3cc(-c4c(C)noc4C)ccc3n2C[C@H](C)N2CCOCC2)cc1Cl,2.75
12,Cn1cc(-c2ccc3ncc(Cc4ccc5ncccc5c4)n3n2)cn1,-6.97
13,C=CC(=O)Nc1cccc(Nc2nc(Nc3ccc(OCCOC)cc3)ncc2F)c1,-2.31
14,O=C(O)Cn1nnc(-c2cc(N3CCC(Oc4cc(F)ccc4Br)CC3)no2)n1,13.3
15,CC(=O)O/N=C1\C(=O)N(Cc2cc(Cl)ccc2Cl)c2ccc(Cl)cc21,-2.93
16,CC1(COc2ccc3c(c2)ncn3-c2ccc3cccc(N4CCC(N)CC4)c3n2)COC1,77.9
17,CCCC(=O)OCOC(=O)C1=C(C)NC(C)=C(C(=O)OC)C1c1cccc(Cl)c1Cl (stereo unspecified) [cleviprex-clevidipine],-12.9
18,O=C(Nc1cccc(C(F)(F)F)c1)Nc1cc(S(=O)(=O)NC2CC2)ccc1-c1ccsc1,-3.05
19,CS(=O)(=O)c1ccc(-c2cnc(N)c(C(=O)Nc3ccccc3)n2)cc1,74.4

row,SMILES,normalized SmoIP GFP fluorescence [%]
1,O=C(NOCC(O)CO)c1cc(Br)c(F)c(F)c1Nc1ccc(I)cc1F (stereo unspecified),16.8
2,O=C(O)c1cccc(-c2noc(-c3ccccc3F)n2)c1,-0.662
3,COC1CCN(C(=O)c2cc(Cc3n[nH]c(=O)c4ccccc34)ccc2F)CC1,-3.5
4,O=C(Nc1ccc(S(=O)(=O)Nc2ccccc2Cl)c(Cl)c1)c1ccccn1,3.4
5,CCCCc1nc(Cl)c(CO)n1Cc1ccc(-c2ccccc2-c2nnn[nH]2)cc1 [losartan-potassium],-1.56
6,Cc1nc(NC(=O)N2CCC[C@H]2C(N)=O)sc1-c1ccnc(C(C)(C)C(F)(F)F)c1,-1.23
7,O=C1C(=O)N(Cc2ccc(Cl)c(Cl)c2)c2ccccc21 [apoptosis-activator-2],-2.82
8,COc1ccc([C@H]2CNC(=O)C2)cc1OC1CCCC1 [sRolipram],-4.08
9,CCS(=O)(=O)c1cccc(-c2cc(C(=O)NC3CCN(C)CC3)c(C)c3[nH]c4ncc(C)cc4c23)c1,-25.2
10,CNC(=O)c1ccc2cc([C@@]3(O)CCn4cncc43)ccc2c1,-1.56
11,NCCCCCNCC12CC3CC(CC(C3)C1)C2 [iem-1754-dihydrobromide],-2.31
12,C#CCN[C@@H]1CCc2ccccc21 [rasagiline-mesylate],-13.4
13,CCOc1cc([C@@H](CS(C)(=O)=O)N2C(=O)c3cccc(NC(C)=O)c3C2=O)ccc1OC,-14.5
14,N#Cc1c(Oc2ccc(F)c(NC(=O)Cc3cccc(C(F)(F)F)c3)c2)ccc2nc(NC(=O)C3CC3)sc12,-0.889
15,CC(C)NCC(O)COc1ccc(COCCOC(C)C)cc1 (stereo unspecified) [Bisoprolol-Fumarate],8.79
16,CN(C)CCC[C@@]1(c2ccc(F)cc2)OCc2cc(C#N)ccc21 [escitalopram-oxalate],-1.12
17,O=S(=O)(NCCNC/C=C/c1ccc(Br)cc1)c1cccc2cnccc12 [H-89-dihydrochloride],5.45
18,O=C(O)Cc1ccccc1Nc1c(Cl)cccc1Cl [Diclofenac-sodium],4.03
19,Cc1cc(C)c(Nc2ccnc(Nc3ccc(C#N)cc3)n2)c(C)c1 [dapivirine],-4.13

# — the supplement of paper PMC5662767
